Here are results for 17 compounds from PubChem BioAssay (NCATS).

Experiment [1] can be described thus: High-throughput drug toxicity screening in the BPDCN cell line Cal-1 (AID 1224825; call rule not given here). The note with it: Cal-1 BPDCN cell viability, qHTS; at 45.8 µM (top of the series). An outline of the steps: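 Percent activity derived from CellTiter-Glo luminescence, scaling DMSO to 100% and 9.2 uM final bortezomib to 0%. BPDCN Cal-1 cells (500/well, RPMI plus 10% FBS) incubated with compounds 48 hours at 37C before reading.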
In general terms: qHTS replaces the single test concentration by a dilution series.

A short description of experiment [2]: qHTS assay for measurement of the activity of small molecule inhibitors on Zika virus induced Caspase-3 activity in human iPSC derived neural progenitor cells (hNPCs) (AID 1224857). Also: % of control where 0% means no effect; nearly all actives have a fitted effect of over 65% in size. An outline of the steps:
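Human iPSC-derived neural progenitor cells pretreated 1 hr with compounds, then infected with Zika virus (2 FFU/cell) for 6 hours at 37 C. Caspase-3/7 measured by Caspase-Glo luminescence; % inhibition calculated from induction scaled to uninfected (0%) and infected (100%) wells.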

Experiment [3] can be described thus: qHTS assay for measurement of the activity of small molecule inhibitors on Zika virus induced Caspase-3 activity in human astrocytoma cells (AID 1224859).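 Also: plate controls were ZIKV-infected untreated cells for no effect and uninfected cells for full effect.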 In outline:
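SNB-19 astrocytoma cells, 250/well, pretreated 1 h with compounds, then Zika virus at 2 FFU/cell for 6 h at 37 C; Caspase-Glo 3/7 luminescence after 30 min; percent inhibition normalised to uninfected and infected controls.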

The nature of experiment [4]: qHTS Screen of the MIPE 4.0 Collection Against Ewings Sarcoma (RDES) (AID 1259252). Also: nearly all actives have a fitted effect of over 35% in size. Also: potency is read from the fitted curve at half-maximal effect. An outline of the steps: (§1)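 Cells plated in serum-containing RPMI (5% FBS) and treated with compound dilutions for 48 h. Readout luminescent viability; normalization relied on vehicle (no inhibition) and media-only columns (full inhibition).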
Experiment [5] is described as follows: qHTS Screen of the MIPE 4.0 Collection Against Ewings Sarcoma (TC71) (AID 1259253). Also: nearly all actives have a fitted effect of over 40% in size. Also: potency is read from the fitted curve at half-maximal effect. An outline of the steps: as §1
Experiment [6] can be described thus: P-glycoprotein substrates identified in KB-3-1 adenocarcinoma cell line, qHTS therapeutic library screen (AID 1346986). Also: nearly all actives have a fitted effect of over 60% in size. In outline: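 Dose-response cytotoxicity, KB-3-1 vs P-gp-high KB-8-5-11, no colchicine in assay medium. Read: CellTiter-Glo at 72 h.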
A short description of experiment [7]: P-glycoprotein substrates identified in KB-8-5-11 adenocarcinoma cell line, qHTS therapeutic library screen (AID 1346987). Also: nearly all actives have a fitted effect of over 65% in size. Also: potency is read from the fitted curve at half-maximal effect. An outline of the steps:
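Human cervical adenocarcinoma KB-8-5-11 cells, selected in colchicine to over-express P-gp and assayed without it, were exposed for 72 h to titrated compounds. An ATP-based luminescent viability signal gave AC50.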

The nature of experiment [8]: NS1 protein of Zika virus - qHTS assay to identify small molecule inhibitors in human HEK 293 cells (AID 1347053). Also: nearly all actives have a fitted effect of over 55% in size. Also: potency is read from the fitted curve at half-maximal effect. An outline of the steps: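 Read-out is a two-antibody TR-FRET for ZIKV NS1, normalized between uninfected cells and infected cells. Compound added 1 h before MR766 infection at MOI 0.5; human HEK 293 cells incubated 24 h, 37 C.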
Experiment [9] in a line: qHTS Screen of the MIPE 4.0 Collection Against Ewings Sarcoma (EW8) (AID 1259255). Also: nearly all actives have a fitted effect of over 35% in size. Also: potency is read from the fitted curve at half-maximal effect.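 As to viability: 100% = DMSO-treated cells and 0% = medium-only wells without cells.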 An outline of the steps:
as §1

Experiment [10] can be described thus: qHTS Screen of the MIPE 4.0 Collection Against Ewings Sarcoma (TC32) (AID 1259256). Also: nearly all actives have a fitted effect of over 45% in size. Also: potency is read from the fitted curve at half-maximal effect. In outline:
as §1

Experiment [11] in a line: Identifying Small Molecule Inhibitors of Pancreatic Cancer Stem Cells (SN12C, Adherent) (AID 1259358).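 Also: potency is read from the fitted curve at half-maximal effect; cell survival measured after 48 h of compound exposure.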 In outline:
(§2)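 Pre-formed 14-day tumor spheroids or adherent cells dosed and incubated 48 h, 37C, 5% CO2. Viability assessed by CellTiter-Glo.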

A short description of experiment [12]: Identifying Small Molecule Inhibitors of Pancreatic Cancer Stem Cells (A278, Adherent) (AID 1259361).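 Also: viability read after 48 h compound exposure; nearly all actives have a fitted effect of over 35% in size.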 An outline of the steps: as §2
Experiment [13] in a line: Identifying Small Molecule Inhibitors of Pancreatic Cancer Stem Cells (Panc1, Adherent) (AID 1259362). Also: potency is read from the fitted curve at half-maximal effect. The note with it: Potency: viability. An outline of the steps:
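Viability is scored by CellTiter-Glo luminescence 48 h after dosing, expressed as percent activity against vehicle and no-cell references. Spheroid formats rely on cells cultured 14 days in stem cell media beforehand.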

Experiment [14] is described as follows: Natriuretic polypeptide receptor (hNpr1) antagonism - Pilot counterscreen GloSensor control cell line (AID 1347045; calls by dose curve; also: potency is read from the fitted curve at half-maximal effect). In outline:
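The SNP-driven cGMP luminescence signal (50 uM, 20 min, room temperature) was measured in GloSensor HEK293 control cells. Compounds were tested as a LOPAC titration series and preincubated for 30-50 min.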
A general note: Counterscreens check selectivity or assay interference.

Experiment [15] addresses Atrial natriuretic peptide receptor 1 (Homo sapiens) (UniProt P16066). Nature of the experiment: Natriuretic polypeptide receptor (hNpr1) antagonism - Pilot screen (AID 1347049; calls by dose curve;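 also: HEK293 cells with hNpr1 and GloSensor cGMP luciferase stimulated by 0.1 nM hNppA; agonist-evoked cGMP luminescence read 20 min after hNppA addition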; also: potency is read from the fitted curve at half-maximal effect). An outline of the steps:
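Receptor antagonism read as cGMP-dependent luminescence in hNpr1/pGS-40F HEK293 cells: pre-read after 30 min compound exposure, post-read 20 min after hNppA agonist at 0.1 nM final, all at room temperature, protected from light; A-71915 titration as control.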

Experiment [16] addresses Atrial natriuretic peptide receptor 2 (Homo sapiens) (UniProt P20594). The experiment can be described thus: Natriuretic polypeptide receptor (hNpr2) antagonism - Pilot subtype selectivity assay (AID 1347050; calls by dose curve; also: potency is read from the fitted curve at half-maximal effect). An outline of the steps:
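Antagonist mode: compounds (LOPAC1280, seven 1:5 dilutions) added 30 min before 1 nM hNppC stimulation of hNpr2-HEK293 cGMP-sensor cells; luminescence read before and 20 min after agonist at ambient temperature.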

Results filed as inconclusive are left out. Active and inactive are the calls of the source. Unless noted, calls follow the shape of the dose curve; as a rule, active = well fitted curve in the direction sought with a large enough effect; inconclusive = small, poorly fitted or top-dose-only effect, or another doubt; inactive = no such curve, though single readings can be large; an effect the other way counts as inactive or inconclusive.

Chain of Atrial natriuretic peptide receptor 2 (Homo sapiens) (P20594 whole entry, looked up): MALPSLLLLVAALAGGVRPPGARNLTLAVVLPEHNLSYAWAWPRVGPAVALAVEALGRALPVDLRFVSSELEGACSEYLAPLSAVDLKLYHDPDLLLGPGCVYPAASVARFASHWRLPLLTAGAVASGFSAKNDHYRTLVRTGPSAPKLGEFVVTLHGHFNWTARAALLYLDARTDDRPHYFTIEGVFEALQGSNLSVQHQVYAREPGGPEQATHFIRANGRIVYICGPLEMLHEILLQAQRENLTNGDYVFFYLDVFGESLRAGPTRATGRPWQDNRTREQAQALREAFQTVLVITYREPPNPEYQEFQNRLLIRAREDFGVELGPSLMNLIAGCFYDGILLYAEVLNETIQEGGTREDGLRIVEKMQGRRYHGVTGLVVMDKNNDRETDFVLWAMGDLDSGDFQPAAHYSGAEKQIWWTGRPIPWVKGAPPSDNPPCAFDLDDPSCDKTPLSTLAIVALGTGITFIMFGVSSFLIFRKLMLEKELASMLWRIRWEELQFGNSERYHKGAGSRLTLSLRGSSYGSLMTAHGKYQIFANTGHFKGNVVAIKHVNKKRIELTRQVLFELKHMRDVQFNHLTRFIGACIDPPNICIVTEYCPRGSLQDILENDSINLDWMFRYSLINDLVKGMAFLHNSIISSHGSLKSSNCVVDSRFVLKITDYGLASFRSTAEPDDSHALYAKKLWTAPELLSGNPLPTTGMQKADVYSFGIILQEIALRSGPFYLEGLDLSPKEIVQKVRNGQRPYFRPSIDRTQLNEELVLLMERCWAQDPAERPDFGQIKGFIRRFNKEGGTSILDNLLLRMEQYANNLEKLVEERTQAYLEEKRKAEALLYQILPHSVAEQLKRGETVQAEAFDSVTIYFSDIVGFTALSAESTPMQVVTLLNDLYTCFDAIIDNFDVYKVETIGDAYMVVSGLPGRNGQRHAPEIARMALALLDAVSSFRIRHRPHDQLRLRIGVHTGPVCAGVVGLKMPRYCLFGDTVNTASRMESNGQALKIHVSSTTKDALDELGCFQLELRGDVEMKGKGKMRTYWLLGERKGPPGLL
Chain of Atrial natriuretic peptide receptor 1 (Homo sapiens) (P16066 whole entry, looked up): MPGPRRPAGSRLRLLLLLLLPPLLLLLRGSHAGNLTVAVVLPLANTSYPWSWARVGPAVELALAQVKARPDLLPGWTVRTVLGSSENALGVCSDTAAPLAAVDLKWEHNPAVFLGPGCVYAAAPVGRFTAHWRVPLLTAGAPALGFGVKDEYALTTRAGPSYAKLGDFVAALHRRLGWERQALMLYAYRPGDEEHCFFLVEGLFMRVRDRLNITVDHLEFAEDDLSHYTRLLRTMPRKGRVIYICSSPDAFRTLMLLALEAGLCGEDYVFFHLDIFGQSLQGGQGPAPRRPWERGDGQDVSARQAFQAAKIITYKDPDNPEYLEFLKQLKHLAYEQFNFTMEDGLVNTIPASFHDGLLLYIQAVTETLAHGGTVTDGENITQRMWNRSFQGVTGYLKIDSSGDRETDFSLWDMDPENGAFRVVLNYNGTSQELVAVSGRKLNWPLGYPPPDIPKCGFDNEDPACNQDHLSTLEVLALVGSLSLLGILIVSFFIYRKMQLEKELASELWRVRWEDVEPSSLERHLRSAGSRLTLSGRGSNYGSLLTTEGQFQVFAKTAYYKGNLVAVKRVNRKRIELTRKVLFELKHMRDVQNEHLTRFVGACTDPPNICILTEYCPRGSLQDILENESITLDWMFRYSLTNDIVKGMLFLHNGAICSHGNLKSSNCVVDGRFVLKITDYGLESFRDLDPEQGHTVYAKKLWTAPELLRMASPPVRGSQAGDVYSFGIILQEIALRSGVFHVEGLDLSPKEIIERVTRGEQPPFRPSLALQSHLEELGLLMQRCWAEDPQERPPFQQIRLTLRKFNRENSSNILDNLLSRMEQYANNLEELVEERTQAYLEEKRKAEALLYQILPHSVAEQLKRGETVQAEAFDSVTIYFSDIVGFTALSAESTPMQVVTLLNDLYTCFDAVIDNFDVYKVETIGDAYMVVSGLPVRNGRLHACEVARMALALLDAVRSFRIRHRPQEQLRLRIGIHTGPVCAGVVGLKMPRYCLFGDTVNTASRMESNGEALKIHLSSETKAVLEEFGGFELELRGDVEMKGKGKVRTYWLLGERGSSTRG

On to `CCCN1CCO[C@@H]2c3cc(O)ccc3OC[C@@H]21`, for which the viability (% of control) in experiment [1] came to 16.6%. For the same compound, the Potency entry in [2], in experiment [3], in [4], in [5], in experiment [6] and in [7] was “inactive” throughout. Moreover, in experiment [8], the Potency result was “inactive”.
As for `CCN1C[C@]2(OC(=O)c3ccccc3NC(C)=O)CC[C@H](OC)[C@@]34[C@H]5CC6[C@@H](OC)C[C@](O)(C(C[C@@H]23)[C@@H]14)[C@@]5(O)[C@@H]6OC`, in [1], the viability (% of control) was 108%. In addition, the Potency result in experiment [2], in [3], in experiment [4], in [5], in experiment [9] and in experiment [10] was “inactive” in each case. The Potency entry in experiment [6], in [7] and in [8] was “inactive” in each case.
Regarding `COC1=C[C@@H]2[C@@H]3Cc4ccc(OC)c(O)c4[C@]2(CCN3C)CC1=O`, the viability (% of control) in experiment [1] was determined as 12.3%. Moreover, the Potency result in experiment [2], in experiment [3], in experiment [6] and in [8] was “inactive” in each case. In addition, the Potency in experiment [4] is 4.69 µM (active); in experiment [5], 3.32 µM (active); in experiment [10] it was 2.96 µM (active).
On to `O=c1[nH]c2ccc(Cl)cc2c(N[C@@H]2CN3CCC2CC3)c1-c1nc2ccccc2[nH]1`, for which the viability (% of control) in experiment [1] came out at 2.3%. Besides, the Potency result in experiment [2] and in experiment [3] was “inactive” in each case. The Potency in experiment [4] is 1.66 µM (active); in experiment [5], 0.0418 µM (active); in experiment [10], 0.0833 µM (active); in experiment [8], 0.0526 µM (active).
With `C#C[C@]1(O)C=C[C@@H]2[C@@H]3CCC4=CC(=O)CC[C@@H]4[C@H]3CC[C@@]21CC`, the viability (% of control) in experiment [1] is 74.7%. Further, the Potency entry in experiment [2], in experiment [3], in [4], in experiment [5], in experiment [10] and in experiment [8] was “inactive” in each case.
For `Cc1[nH]nc2ccc(-c3cncc(OC[C@@H](N)Cc4c[nH]c5ccccc45)c3)cc12`, the viability (% of control) in [1] is 1.66%. Further, the Potency result in experiment [2] and in experiment [3] was “inactive” throughout. Further, the Potency was 0.209 µM (active) in [4], 0.372 µM (active) in experiment [5], 4.69 µM (active) in experiment [10] and 5.9 µM (active) in experiment [8].
Turning to `COc1ccc2c(c[n+](C)c3c4cc5c(cc4ccc23)OCO5)c1OC`, the viability (% of control) in experiment [1] came to 3.4%. For the same compound, the Potency entry in [2] and in experiment [3] was “inactive” in each case. Also, the Potency was 4.69 µM (active) in experiment [4]; 9.35 µM (active) in experiment [5]; 7.43 µM (active) in experiment [9]; 8.33 µM (active) in experiment [10]; 20.9 µM (active) in [11]; 6.62 µM (active) in experiment [13]. Also, the Potency in [14] was 13.1 µM (active); in [15], 16.9 µM (active); in experiment [16], 14.7 µM (active). Moreover, the IC50 (viability decrease) in experiment [12] is 16.6 µM (active).
For `CC(C)[C@]12O[C@@H]1[C@@H]1O[C@]13[C@]1(O[C@H]1C[C@@H]1C4=C(CC[C@@]13C)C(=O)OC4)[C@H]2O`, in experiment [1], the viability (% of control) worked out at 2.1%. Moreover, the Potency result in experiment [2], in [3], in experiment [4], in experiment [5] and in experiment [10] was “inactive” throughout. Besides, the Potency in experiment [7] is 0.001 µM (active).
Consider `Cc1ccccc1-n1c(Cn2ncc3c(N)ncnc32)nc2cccc(C)c2c1=O`, for which, in experiment [1], the viability (% of control) is 17.1%. In addition, the Potency entry in experiment [2], in experiment [3], in [6], in [7] and in experiment [8] was “inactive” throughout. For the same compound, the figures for the Potency in experiment [4], in [5] and in experiment [10] were 10.5 µM (active), 16.6 µM (active) and 11.8 µM (active), respectively.
With `C[C@H]([C@H](O)CCC(C)(C)O)[C@H]1CC[C@@]2(O)C3=CC(=O)[C@@H]4C[C@@H](O)[C@@H](O)C[C@]4(C)[C@@H]3CC[C@]12C`, the viability (% of control) in [1] came to 110%. The Potency entry in experiment [2], in experiment [3], in experiment [4], in experiment [5], in experiment [10] and in [7] was “inactive” in each case. Also, in experiment [8], the Potency entry is “inactive”.
Take `O=c1[nH]c2ccccc2n1C1CCN(Cc2ccc(-c3[nH]c4cc5ncnc5cc4nc3-c3ccccc3)cc2)CC1`: the viability (% of control) in experiment [1] came to 3.61%. Further, the Potency entry in [2], in experiment [3] and in experiment [6] was “inactive” throughout. Also, the Potency is 23.5 µM (active) in experiment [4], 20.9 µM (active) in [5], 20.9 µM (active) in [10] and 18.7 µM (active) in [8].
For `O=C(N[C@H]1CN2CCC1CC2)c1ccc(Cl)cc1`, the viability (% of control) in experiment [1] amounted to 106%. Also, the Potency result in [2], in experiment [3], in [6], in experiment [7], in [14] and in [15] was “inactive” in each case. The Potency entry in [16] and in [8] was “inactive” each time. Also, the Potency was 8.33 µM (active) in experiment [4], 18.7 µM (active) in experiment [5] and 14.8 µM (active) in [10].
As to `C[C@]12CC[C@H](O)CC1=CC[C@H]1[C@H]3CCC(=O)[C@@]3(C)CC[C@@H]12`, the viability (% of control) in [1] came to 104%. For the same compound, the Potency entry in experiment [2], in [3], in [7] and in experiment [8] was “inactive” each time. Also, the Potency in [4] is 4.18 µM (active); in experiment [5], 18.7 µM (active); in experiment [9], 16.6 µM (active); in [10], 16.6 µM (active).
As to `N#C[C@H](O[C@@H]1O[C@H](CO[C@@H]2O[C@H](CO)[C@H](O)[C@H](O)[C@H]2O)[C@H](O)[C@H](O)[C@H]1O)c1ccccc1`, the viability (% of control) in experiment [1] amounted to 52.5%. Further, the Potency entry in experiment [2] and in experiment [3] was “inactive” each time. The Potency in [4] is 23.5 µM (active); in experiment [5] it was 20.9 µM (active); in [10] it was 26.4 µM (active); in experiment [7], 20.9 µM (active).
Turning to `CSCC[C@@H](NC(=O)[C@@H](Cc1ccccc1)NC(=O)CNC(=O)CNC(=O)[C@@H](N)Cc1ccc(O)cc1)C(=O)O`, the viability (% of control) in experiment [1] worked out at 134%. For the same compound, the Potency entry in experiment [2], in experiment [3], in experiment [4], in experiment [5], in experiment [10] and in experiment [7] was “inactive” throughout. Besides, in experiment [8], the Potency result is “inactive”.
Turning to `O=C(O)CNC(=O)c1c(O)c2ccccc2n(Cc2ccccc2)c1=O`, the viability (% of control) in experiment [1] was 132%. The Potency entry in experiment [2], in experiment [3], in experiment [7] and in experiment [8] was “inactive” throughout. Besides, the Potency was 14.8 µM (active) in [4], 13.2 µM (active) in experiment [5] and 16.6 µM (active) in [9].
For the compound `CCNC(=O)C[C@@H]1N=C(c2ccc(Cl)cc2)c2cc(OC)ccc2-n2c(C)nnc21`, in [1], the viability (% of control) is 7.23%. Moreover, the Potency entry in [2], in [3] and in experiment [8] was “inactive” throughout. Moreover, the Potency in experiment [4] was 3.32 µM (active); in experiment [5] it was 2.96 µM (active); in experiment [10], 3.72 µM (active).
